This note sets out measurements from ChEMBL document CHEMBL1961873, “Compounds: GSK PKIS; Assays: Nanosyn kinase panel” (2012).

The target in experiment [1] is Mitogen-activated protein kinase 3 (Homo sapiens) (UniProt P27361). Particulars: at 1 µM.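 Note: values are mean percent inhibition of MAPK3.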
In experiment [2] the target is SRSF protein kinase 3 (Homo sapiens) (UniProt Q9UPE1). Particulars: at 0.1 µM.
For experiment [3] the target is unchanged. Particulars: at 1 µM.
Experiment [4] deals with Mitogen-activated protein kinase 14 (Homo sapiens) (UniProt Q16539). Particulars: at 0.1 µM.
The target is the same in experiment [5]. Particulars: at 1 µM.
Experiment [6] concerns the target Mitogen-activated protein kinase 11 (Homo sapiens) (UniProt Q15759). Particulars: at 0.1 µM.
Experiment [7] has the same target. Particulars: at 1 µM.
For experiment [8], the target named is T1, Mitogen-activated protein kinase 13 (Homo sapiens) (UniProt O15264).
T1 sequence (whole entry): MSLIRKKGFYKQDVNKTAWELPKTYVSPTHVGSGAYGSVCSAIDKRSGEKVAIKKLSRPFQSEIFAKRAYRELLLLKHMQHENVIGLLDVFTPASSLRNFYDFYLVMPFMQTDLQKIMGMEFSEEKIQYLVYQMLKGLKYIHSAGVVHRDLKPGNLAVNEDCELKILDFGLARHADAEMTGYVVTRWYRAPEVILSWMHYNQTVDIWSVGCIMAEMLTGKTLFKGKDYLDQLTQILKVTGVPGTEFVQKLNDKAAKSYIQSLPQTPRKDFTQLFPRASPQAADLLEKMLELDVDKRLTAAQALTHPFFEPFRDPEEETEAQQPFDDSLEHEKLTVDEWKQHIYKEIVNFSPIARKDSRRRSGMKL
Particulars: at 0.1 µM.

Experiment [9] concerns the target T1, Mitogen-activated protein kinase 13 (Homo sapiens). Particulars: at 1 µM.
The target of experiment [10] is T2, Mitogen-activated protein kinase 12 (Homo sapiens) (UniProt P53778).
T2 sequence (whole entry): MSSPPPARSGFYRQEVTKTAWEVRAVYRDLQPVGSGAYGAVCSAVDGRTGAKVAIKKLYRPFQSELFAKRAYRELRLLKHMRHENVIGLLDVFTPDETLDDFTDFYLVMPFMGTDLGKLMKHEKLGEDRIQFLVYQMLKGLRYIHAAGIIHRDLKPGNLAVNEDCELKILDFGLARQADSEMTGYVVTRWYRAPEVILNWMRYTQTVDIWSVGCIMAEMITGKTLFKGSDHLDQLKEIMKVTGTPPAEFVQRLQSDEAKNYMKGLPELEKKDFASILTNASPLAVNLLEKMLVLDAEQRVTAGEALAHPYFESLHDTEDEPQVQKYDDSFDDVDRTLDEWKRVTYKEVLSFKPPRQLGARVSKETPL
Particulars: at 0.1 µM.

For experiment [11], the target named is T2, Mitogen-activated protein kinase 12 (Homo sapiens). Particulars: at 1 µM.
Experiment [12] deals with SRSF protein kinase 1 (Homo sapiens) (UniProt Q96SB4). Particulars: at 0.1 µM.
The target is the same in experiment [13]. Particulars: at 1 µM.
In experiment [14] the target is Phosphatidylinositol 4,5-bisphosphate 3-kinase catalytic subunit alpha isoform (Homo sapiens) (UniProt P42336). Particulars: at 0.1 µM.
Experiment [15] shares this target. Particulars: at 1 µM.
Experiment [16] has as its target T3, Phosphatidylinositol 4,5-bisphosphate 3-kinase catalytic subunit delta isoform (Homo sapiens) (UniProt O00329).
T3 sequence (whole entry): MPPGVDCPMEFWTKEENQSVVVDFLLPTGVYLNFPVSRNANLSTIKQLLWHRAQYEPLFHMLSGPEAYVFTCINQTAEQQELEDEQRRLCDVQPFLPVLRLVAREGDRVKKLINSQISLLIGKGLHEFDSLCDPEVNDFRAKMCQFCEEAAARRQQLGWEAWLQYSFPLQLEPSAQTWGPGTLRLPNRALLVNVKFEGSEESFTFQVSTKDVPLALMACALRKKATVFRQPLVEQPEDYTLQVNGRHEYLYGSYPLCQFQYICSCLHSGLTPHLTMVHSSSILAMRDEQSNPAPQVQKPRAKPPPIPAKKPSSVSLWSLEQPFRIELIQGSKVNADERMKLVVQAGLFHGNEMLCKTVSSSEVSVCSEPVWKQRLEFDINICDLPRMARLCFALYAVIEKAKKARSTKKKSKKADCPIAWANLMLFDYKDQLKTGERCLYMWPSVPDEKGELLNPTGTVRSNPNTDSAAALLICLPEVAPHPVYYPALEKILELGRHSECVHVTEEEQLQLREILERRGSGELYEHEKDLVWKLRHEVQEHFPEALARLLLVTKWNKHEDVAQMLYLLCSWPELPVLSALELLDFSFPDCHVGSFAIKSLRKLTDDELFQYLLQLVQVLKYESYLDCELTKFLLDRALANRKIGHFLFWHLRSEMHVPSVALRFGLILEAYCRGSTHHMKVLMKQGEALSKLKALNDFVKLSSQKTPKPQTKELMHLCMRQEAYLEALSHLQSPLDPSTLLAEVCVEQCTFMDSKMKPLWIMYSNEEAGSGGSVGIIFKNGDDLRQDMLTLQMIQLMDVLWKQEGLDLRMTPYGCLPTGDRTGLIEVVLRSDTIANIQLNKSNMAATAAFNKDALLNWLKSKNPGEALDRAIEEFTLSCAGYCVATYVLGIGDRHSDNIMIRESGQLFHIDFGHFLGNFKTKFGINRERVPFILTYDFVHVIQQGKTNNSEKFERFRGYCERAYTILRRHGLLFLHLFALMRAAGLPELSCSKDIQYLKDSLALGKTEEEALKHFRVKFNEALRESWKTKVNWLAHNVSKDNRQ
Particulars: at 0.1 µM.

In experiment [17] the target is T3, Phosphatidylinositol 4,5-bisphosphate 3-kinase catalytic subunit delta isoform (Homo sapiens). Particulars: at 1 µM.
In experiment [18] the target is Phosphatidylinositol 4-kinase beta (Homo sapiens) (UniProt Q9UBF8). Particulars: at 0.1 µM.
The target is the same in experiment [19]. Particulars: at 1 µM.
The target of experiment [20] is Sphingosine kinase 1 (Homo sapiens) (UniProt Q9NYA1). Particulars: at 0.1 µM.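 Note: mean percent inhibition of SPHK1 activity, measured within the GSK PKIS screening panel.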
Sequence of Sphingosine kinase 1 (Homo sapiens) (Q9NYA1 whole entry): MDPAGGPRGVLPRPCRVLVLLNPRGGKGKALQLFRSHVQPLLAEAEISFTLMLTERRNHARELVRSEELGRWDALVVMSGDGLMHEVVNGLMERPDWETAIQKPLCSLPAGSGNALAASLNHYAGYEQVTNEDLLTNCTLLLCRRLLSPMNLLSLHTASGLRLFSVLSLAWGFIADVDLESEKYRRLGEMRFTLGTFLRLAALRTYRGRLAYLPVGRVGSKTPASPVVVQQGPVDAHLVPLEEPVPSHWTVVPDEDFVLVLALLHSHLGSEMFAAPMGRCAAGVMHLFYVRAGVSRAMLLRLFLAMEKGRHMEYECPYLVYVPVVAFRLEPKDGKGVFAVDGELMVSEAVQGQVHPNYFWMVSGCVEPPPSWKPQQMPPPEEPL

Sequence of Phosphatidylinositol 4,5-bisphosphate 3-kinase catalytic subunit alpha isoform (Homo sapiens) (P42336 whole entry, canonical isoform): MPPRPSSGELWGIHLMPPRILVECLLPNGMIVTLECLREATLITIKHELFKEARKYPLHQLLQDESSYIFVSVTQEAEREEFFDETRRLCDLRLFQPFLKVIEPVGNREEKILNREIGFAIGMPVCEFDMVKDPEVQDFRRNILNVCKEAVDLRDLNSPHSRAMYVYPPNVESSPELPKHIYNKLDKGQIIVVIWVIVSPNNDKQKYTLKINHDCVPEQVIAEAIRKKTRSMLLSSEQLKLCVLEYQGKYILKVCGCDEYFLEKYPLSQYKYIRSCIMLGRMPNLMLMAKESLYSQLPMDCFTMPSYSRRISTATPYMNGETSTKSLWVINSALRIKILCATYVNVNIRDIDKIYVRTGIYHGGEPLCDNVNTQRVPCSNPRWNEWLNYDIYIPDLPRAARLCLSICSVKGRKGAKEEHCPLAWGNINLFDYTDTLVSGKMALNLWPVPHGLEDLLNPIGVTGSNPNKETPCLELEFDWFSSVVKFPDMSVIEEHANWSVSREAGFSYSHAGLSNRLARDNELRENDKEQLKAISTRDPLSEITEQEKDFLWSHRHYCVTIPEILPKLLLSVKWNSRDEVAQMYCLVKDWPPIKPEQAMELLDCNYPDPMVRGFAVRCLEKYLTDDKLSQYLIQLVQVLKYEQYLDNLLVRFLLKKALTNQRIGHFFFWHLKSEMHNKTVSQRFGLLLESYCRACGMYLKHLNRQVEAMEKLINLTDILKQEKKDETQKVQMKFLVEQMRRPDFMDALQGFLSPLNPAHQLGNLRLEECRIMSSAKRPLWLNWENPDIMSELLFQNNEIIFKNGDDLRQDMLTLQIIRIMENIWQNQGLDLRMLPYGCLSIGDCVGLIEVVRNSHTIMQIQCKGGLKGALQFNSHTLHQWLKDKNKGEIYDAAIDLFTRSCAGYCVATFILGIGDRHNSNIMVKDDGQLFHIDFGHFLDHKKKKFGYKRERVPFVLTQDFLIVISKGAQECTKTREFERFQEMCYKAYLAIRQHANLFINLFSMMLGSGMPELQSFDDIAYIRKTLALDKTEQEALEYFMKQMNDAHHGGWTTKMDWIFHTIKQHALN
Sequence of SRSF protein kinase 1 (Homo sapiens) (Q96SB4 whole entry): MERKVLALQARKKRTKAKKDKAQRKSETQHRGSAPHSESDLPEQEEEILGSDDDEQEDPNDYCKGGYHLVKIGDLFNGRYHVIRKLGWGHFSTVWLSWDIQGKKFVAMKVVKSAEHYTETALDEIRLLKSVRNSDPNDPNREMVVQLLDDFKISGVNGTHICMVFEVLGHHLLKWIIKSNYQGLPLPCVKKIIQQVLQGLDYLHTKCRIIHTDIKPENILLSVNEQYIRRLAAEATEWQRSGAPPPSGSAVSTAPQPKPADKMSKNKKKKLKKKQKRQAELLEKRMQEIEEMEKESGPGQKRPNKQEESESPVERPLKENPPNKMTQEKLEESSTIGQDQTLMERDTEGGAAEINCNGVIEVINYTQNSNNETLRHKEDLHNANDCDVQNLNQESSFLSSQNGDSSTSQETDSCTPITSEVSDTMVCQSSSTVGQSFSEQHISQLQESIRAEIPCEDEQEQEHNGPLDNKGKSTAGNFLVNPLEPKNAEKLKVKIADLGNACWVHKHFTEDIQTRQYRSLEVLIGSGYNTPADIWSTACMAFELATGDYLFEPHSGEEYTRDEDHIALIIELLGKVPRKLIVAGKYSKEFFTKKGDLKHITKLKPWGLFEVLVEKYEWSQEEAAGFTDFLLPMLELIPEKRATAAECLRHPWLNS
Sequence of Phosphatidylinositol 4-kinase beta (Homo sapiens) (Q9UBF8 2-816 limits assumed): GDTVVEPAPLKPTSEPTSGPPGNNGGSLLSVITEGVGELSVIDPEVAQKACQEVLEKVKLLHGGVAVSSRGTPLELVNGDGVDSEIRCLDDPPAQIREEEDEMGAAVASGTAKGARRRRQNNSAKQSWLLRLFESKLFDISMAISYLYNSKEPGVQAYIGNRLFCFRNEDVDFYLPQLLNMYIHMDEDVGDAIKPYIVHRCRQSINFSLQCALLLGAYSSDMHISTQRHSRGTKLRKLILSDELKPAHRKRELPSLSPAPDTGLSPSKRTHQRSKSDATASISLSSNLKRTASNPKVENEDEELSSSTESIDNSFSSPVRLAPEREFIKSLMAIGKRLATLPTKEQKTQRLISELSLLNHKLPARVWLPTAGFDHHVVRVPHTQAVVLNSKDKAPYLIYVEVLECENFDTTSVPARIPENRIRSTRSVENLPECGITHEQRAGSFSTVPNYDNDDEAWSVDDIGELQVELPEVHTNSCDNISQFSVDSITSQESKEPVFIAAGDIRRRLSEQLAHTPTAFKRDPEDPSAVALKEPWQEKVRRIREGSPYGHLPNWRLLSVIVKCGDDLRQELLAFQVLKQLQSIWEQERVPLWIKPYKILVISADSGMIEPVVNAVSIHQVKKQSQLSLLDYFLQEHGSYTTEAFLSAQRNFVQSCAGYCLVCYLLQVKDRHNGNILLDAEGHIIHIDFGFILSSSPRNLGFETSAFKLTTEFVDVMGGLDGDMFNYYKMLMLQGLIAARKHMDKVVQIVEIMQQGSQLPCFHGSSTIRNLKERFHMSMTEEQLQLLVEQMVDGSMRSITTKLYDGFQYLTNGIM
Sequence of Mitogen-activated protein kinase 14 (Homo sapiens) (Q16539 whole entry): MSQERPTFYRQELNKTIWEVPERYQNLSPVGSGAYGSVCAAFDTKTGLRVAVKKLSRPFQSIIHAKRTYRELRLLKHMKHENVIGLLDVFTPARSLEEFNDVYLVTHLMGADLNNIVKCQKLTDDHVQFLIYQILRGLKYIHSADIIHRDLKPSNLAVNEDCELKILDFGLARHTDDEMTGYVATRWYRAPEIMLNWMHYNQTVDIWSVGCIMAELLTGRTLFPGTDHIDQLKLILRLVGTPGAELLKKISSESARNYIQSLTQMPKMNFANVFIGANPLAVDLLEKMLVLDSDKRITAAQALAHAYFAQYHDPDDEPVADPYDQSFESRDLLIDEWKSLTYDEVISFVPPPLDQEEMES
Sequence of SRSF protein kinase 3 (Homo sapiens) (Q9UPE1 whole entry): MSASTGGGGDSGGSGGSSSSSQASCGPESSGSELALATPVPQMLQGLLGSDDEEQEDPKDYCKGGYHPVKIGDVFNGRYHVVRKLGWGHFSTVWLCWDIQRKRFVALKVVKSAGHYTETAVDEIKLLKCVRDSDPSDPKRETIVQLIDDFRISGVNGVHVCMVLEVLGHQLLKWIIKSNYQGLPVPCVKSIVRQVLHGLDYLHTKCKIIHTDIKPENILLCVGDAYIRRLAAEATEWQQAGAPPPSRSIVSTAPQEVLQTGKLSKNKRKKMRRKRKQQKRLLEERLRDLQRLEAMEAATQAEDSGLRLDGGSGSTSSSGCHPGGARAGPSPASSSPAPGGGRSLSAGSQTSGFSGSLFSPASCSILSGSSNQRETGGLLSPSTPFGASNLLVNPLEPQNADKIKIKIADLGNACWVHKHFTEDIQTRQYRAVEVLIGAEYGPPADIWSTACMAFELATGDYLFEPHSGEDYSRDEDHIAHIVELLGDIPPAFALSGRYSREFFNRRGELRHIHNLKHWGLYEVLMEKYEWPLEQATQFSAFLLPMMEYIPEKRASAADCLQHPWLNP
Sequence of Mitogen-activated protein kinase 11 (Homo sapiens) (Q15759 whole entry): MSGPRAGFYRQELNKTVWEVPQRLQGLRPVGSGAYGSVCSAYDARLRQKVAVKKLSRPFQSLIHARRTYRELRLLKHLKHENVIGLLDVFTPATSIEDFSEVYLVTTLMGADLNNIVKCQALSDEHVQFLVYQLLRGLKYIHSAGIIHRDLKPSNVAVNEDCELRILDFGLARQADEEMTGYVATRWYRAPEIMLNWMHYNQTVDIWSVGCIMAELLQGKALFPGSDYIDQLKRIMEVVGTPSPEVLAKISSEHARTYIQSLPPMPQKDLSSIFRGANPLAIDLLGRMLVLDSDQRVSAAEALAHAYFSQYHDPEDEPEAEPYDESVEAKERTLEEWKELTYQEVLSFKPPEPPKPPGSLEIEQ
Sequence of Mitogen-activated protein kinase 3 (Homo sapiens) (P27361 whole entry): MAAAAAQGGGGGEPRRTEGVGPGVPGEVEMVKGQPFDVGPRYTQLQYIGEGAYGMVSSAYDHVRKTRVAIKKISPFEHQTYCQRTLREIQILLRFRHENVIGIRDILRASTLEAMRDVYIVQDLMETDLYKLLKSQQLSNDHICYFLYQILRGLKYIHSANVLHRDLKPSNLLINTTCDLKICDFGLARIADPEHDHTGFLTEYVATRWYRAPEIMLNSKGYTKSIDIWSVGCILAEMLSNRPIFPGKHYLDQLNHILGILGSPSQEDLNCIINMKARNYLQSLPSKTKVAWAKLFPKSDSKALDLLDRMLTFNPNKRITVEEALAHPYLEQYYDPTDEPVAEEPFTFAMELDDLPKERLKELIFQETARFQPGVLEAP

Take `CCN1CCC(CC(=O)Nc2n[nH]c3nc(-c4cccs4)c(Br)cc23)CC1`: the inhibition in experiment [1] was 0.02%; in [2], -0.78%; in experiment [3] it was 2.42%; in [4], -3.19%; in [5], 0.26%; in [6] it was -1.99%. For the same compound, the inhibition in experiment [7] is 3.07%; in experiment [8], -0.36%; in [9], -1.98%; in [10], -1.67%; in experiment [11], -2.22%; in [12], 1.28%. The inhibition in experiment [13] was 1.67%; in experiment [14] it was -1.25%; in experiment [15], -0.57%; in experiment [16] it was 0.69%; in [17], 2.28%; in [18] it was 4.28%. Further, the results for the inhibition in [19] and in [20] were -0.5% and -0.97%, respectively.

In the case of `CS(=O)(=O)CCNCc1nc(-c2ccc3ncnc(Nc4ccc(F)c(Cl)c4)c3c2)cs1`, the inhibition is 3.66% in experiment [1]; 2.2% in experiment [2]; 1.52% in [3]; 2.36% in [4]; 5.56% in experiment [5]; 2.75% in experiment [6]. The inhibition in experiment [7] was 5.6%; in experiment [8] it was 2.57%; in experiment [9], 1.21%; in experiment [10], 0.83%; in experiment [11] it was 1.73%; in experiment [12], -0.47%. The inhibition in experiment [13] worked out at 1.62%; in experiment [14], 1.55%; in [15] it was 16.8%; in [16] it was 1.95%; in experiment [17] it was 5.42%; in experiment [18] it was 6.61%. Moreover, the inhibition in [19] is 5.06%; in experiment [20], -0.56%.

For `CS(=O)(=O)CCN(CC#N)Cc1ccc(-c2ccc3ncnc(Nc4ccc(OCc5cccc(F)c5)c(Cl)c4)c3c2)o1`, the inhibition in experiment [1] is 1.61%; in [2] it was -3.37%; in experiment [3], -0.95%; in [4], 4.64%; in [5], 3.94%; in experiment [6] it was 1.26%. In addition, the inhibition in experiment [7] was 0.56%; in experiment [8], 3.05%; in experiment [9] it was 2.39%; in experiment [10], 2.47%; in experiment [11], 2.68%; in experiment [12], -2.4%. Further, the inhibition in [13] is -1.01%; in [14] it was 2.09%; in [15], 4.03%; in experiment [16] it was 1.1%; in [17], 4.27%; in experiment [18], 2.65%. Further, the inhibition stood at 3.34% in experiment [19] and 1.82% in experiment [20].

Turning to `Cc1cc(O)cc(C)c1/C=C/c1cncc(-c2nn[nH]n2)c1`, the inhibition in experiment [1] was 5.1%; in experiment [2], 0.25%; in experiment [3] it was -0.18%; in experiment [4], 8.41%; in experiment [5], 12.6%; in [6], 3.52%. Moreover, the inhibition is 3.01% in experiment [7]; 3.42% in experiment [8]; 5.1% in experiment [9]; 1.46% in experiment [10]; 3.07% in [11]; -1.87% in [12]. Moreover, the inhibition in [13] was -2.36%; in experiment [14], 3.19%; in experiment [15], 5.13%; in experiment [16], 2.19%; in [17] it was 6.52%; in experiment [18], -5.96%. For the same compound, the inhibition in experiment [19] is -0.98%; in experiment [20], 0.56%.

As for `O=C1NC(=O)C(c2ccc(Cl)cc2)=C1Nc1ccc(Cl)c(C(=O)O)c1`, the inhibition was 0% in [1]; 0.85% in [2]; 1.51% in [3]; 0.32% in experiment [4]; -0.58% in experiment [5]; -1.36% in experiment [6]. Further, the inhibition is -1.39% in experiment [7]; -5.51% in experiment [8]; -3.8% in experiment [9]; -2.36% in [10]; -2.21% in [11]; 1.64% in experiment [12]. Besides, the inhibition was 3.21% in experiment [13]; 1.09% in [14]; 2.23% in experiment [15]; 3.38% in experiment [16]; 2.76% in [17]; -1.72% in [18]. In addition, the values for the inhibition in [19] and in experiment [20] were -4.96% and -1.27%, respectively.

The inhibition is the drop in the measured response relative to a control, in per cent.
